Experimental data as given in the supplement of paper PMC12669032.
“And” between values parts separate entries of the source, which are not always exact repeats. Equal entries are not always repeated. Unmarked numbers belong to inactive results.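 Rule for the calls: active = AUC reduced over 20% with Padj below 0.05 in at least 2 of 3 replicates; inactive = otherwise.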

Columns and labels:
Assay in all cases: growth AUC relative to DMSO control (median of replicates) (fraction); higher = more growth (less inhibition), active = hit call of the paper
Settings in all cases: 20 µM; 24 h
Akkermansia muciniphila = system: Akkermansia muciniphila
In short: (§1)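 Three biological replicates, each grown on a separate day, were combined as a median for every value. In each, a gut bacterial monoculture in mGAM started at OD600 0.05 and grew anaerobically at 37 °C with 20 µM compound (1% DMSO), with OD600 read hourly over 24 h. Area under the growth curve was normalised against the plate median of solvent-only wells, or against row and column medians on the industrial chemical plate, after the minimum OD was set to 0.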

Bacteroides caccae = system: Bacteroides caccae
In short: as §1

Bacteroides clarus = system: Bacteroides clarus
In short: as §1

Bacteroides dorei = system: Bacteroides dorei
In short: as §1

Bacteroides stercoris = system: Bacteroides stercoris
In short: as §1

[1] = system: Bacteroides thetaiotaomicron
In short: as §1

Bacteroides uniformis = system: Bacteroides uniformis
In short: as §1

[2] = system: Bifidobacterium longum subsp. longum
In short: as §1

Clostridium difficile = system: Clostridium difficile
In short: as §1

Collinsella aerofaciens = system: Collinsella aerofaciens
In short: as §1

Coprococcus comes = system: Coprococcus comes
In short: as §1

Escherichia coli ED1a = system: Escherichia coli ED1a
In short: as §1

Escherichia coli IAI1 = system: Escherichia coli IAI1
In short: as §1

Eubacterium rectale = system: Eubacterium rectale
In short: as §1

[3] = system: Fusobacterium nucleatum subsp. animalis
In short: as §1

Lactobacillus gasseri = system: Lactobacillus gasseri
In short: as §1

Lactobacillus paracasei = system: Lactobacillus paracasei
In short: as §1

Odoribacter splanchnicus = system: Odoribacter splanchnicus
In short: as §1

[4] = system: Parabacteroides distasonis
In short: as §1

Parabacteroides merdae = system: Parabacteroides merdae
In short: as §1

## COC(=O)/C=C(/C)OP(=O)(OC)OC
Akkermansia muciniphila
  growth AUC: 1.05 and 1.08
Bacteroides caccae
  growth AUC: 0.952 and 0.906
Bacteroides clarus
  growth AUC: 1.02 and 1.08
Bacteroides dorei
  growth AUC: 0.879 and 1.01
Bacteroides stercoris
  growth AUC: 0.938 and 1.2
[1]
  growth AUC: 0.992 and 0.984
Bacteroides uniformis
  growth AUC: 0.981 and 0.997
[2]
  growth AUC: 1 and 1.06
Clostridium difficile
  growth AUC: 0.956 and 1.01
Collinsella aerofaciens
  growth AUC: 0.959 and 0.989
Coprococcus comes
  growth AUC: 1.02 and 1.04
Escherichia coli ED1a
  growth AUC: 1.01 and 1.05
Escherichia coli IAI1
  growth AUC: 0.997 and 1.04
Eubacterium rectale
  growth AUC: 1.03 and 1.05
[3]
  growth AUC: 1.03 and 1.22
Lactobacillus gasseri
  growth AUC: 0.973 and 1.01
Lactobacillus paracasei
  growth AUC: 0.956 and 1.04
Odoribacter splanchnicus
  growth AUC: 1.09 and 0.835
[4]
  growth AUC: 0.972 and 0.999
Parabacteroides merdae
  growth AUC: 1 and 1.05

## COC(C)(C)CCCC(C)C/C=C/C(C)=C/C(=O)OC(C)C (stereo not given)
Akkermansia muciniphila
  growth AUC: 0.867
Bacteroides caccae
  growth AUC: 1
Bacteroides clarus
  growth AUC: 0.989
Bacteroides dorei
  growth AUC: 0.996
Bacteroides stercoris
  growth AUC: 1.03
[1]
  growth AUC: 0.981
Bacteroides uniformis
  growth AUC: 0.963
[2]
  growth AUC: 0.987
Clostridium difficile
  growth AUC: 1.02
Collinsella aerofaciens
  growth AUC: 1.04
Coprococcus comes
  growth AUC: 1.01
Escherichia coli ED1a
  growth AUC: 1.01
Escherichia coli IAI1
  growth AUC: 1
Eubacterium rectale
  growth AUC: 0.831
[3]
  growth AUC: 1
Lactobacillus gasseri
  growth AUC: 1.04
Lactobacillus paracasei
  growth AUC: 1.04
Odoribacter splanchnicus
  growth AUC: 0.999
[4]
  growth AUC: 1
Parabacteroides merdae
  growth AUC: 1

## CCC(C)c1cc([N+](=O)[O-])cc([N+](=O)[O-])c1OC(=O)C=C(C)C (stereo not given)
Akkermansia muciniphila
  growth AUC: 1.15
Bacteroides caccae
  growth AUC: 0.986
Bacteroides clarus
  growth AUC: 0.74 (active)
Bacteroides dorei
  growth AUC: 0.801
Bacteroides stercoris
  growth AUC: 0.473 (active)
[1]
  growth AUC: 0.802
Bacteroides uniformis
  growth AUC: 0.479 (active)
[2]
  growth AUC: 0.879
Clostridium difficile
  growth AUC: 0.989
Collinsella aerofaciens
  growth AUC: 0.956
Coprococcus comes
  growth AUC: 0.945
Escherichia coli ED1a
  growth AUC: 0.968
Escherichia coli IAI1
  growth AUC: 0.973
Eubacterium rectale
  growth AUC: 0.978
[3]
  growth AUC: 0.802
Lactobacillus gasseri
  growth AUC: 0.762
Lactobacillus paracasei
  growth AUC: 0.955
Odoribacter splanchnicus
  growth AUC: 0.515 (active)
[4]
  growth AUC: 0.418 (active)
Parabacteroides merdae
  growth AUC: 0.902

## Nc1cnn(-c2ccccc2)c(=O)c1Cl
Akkermansia muciniphila
  growth AUC: 0.895
Bacteroides caccae
  growth AUC: 1.01
Bacteroides clarus
  growth AUC: 0.992
Bacteroides dorei
  growth AUC: 0.995
Bacteroides stercoris
  growth AUC: 1.12
[1]
  growth AUC: 1.01
Bacteroides uniformis
  growth AUC: 0.997
[2]
  growth AUC: 0.936
Clostridium difficile
  growth AUC: 1.03
Collinsella aerofaciens
  growth AUC: 1
Coprococcus comes
  growth AUC: 1.02
Escherichia coli ED1a
  growth AUC: 1.03
Escherichia coli IAI1
  growth AUC: 1
Eubacterium rectale
  growth AUC: 1.03
[3]
  growth AUC: 1.05
Lactobacillus gasseri
  growth AUC: 1.07
Lactobacillus paracasei
  growth AUC: 1.07
Odoribacter splanchnicus
  growth AUC: 0.949
[4]
  growth AUC: 0.996
Parabacteroides merdae
  growth AUC: 0.997

## O=C(O)C(Cl)Cl
Akkermansia muciniphila
  growth AUC: 0.875
Bacteroides caccae
  growth AUC: 0.977
Bacteroides clarus
  growth AUC: 0.966
Bacteroides dorei
  growth AUC: 1.02
Bacteroides stercoris
  growth AUC: 0.994
[1]
  growth AUC: 0.999
Bacteroides uniformis
  growth AUC: 1.01
[2]
  growth AUC: 1.01
Clostridium difficile
  growth AUC: 1
Collinsella aerofaciens
  growth AUC: 0.981
Coprococcus comes
  growth AUC: 0.959
Escherichia coli ED1a
  growth AUC: 1.01
Escherichia coli IAI1
  growth AUC: 0.966
Eubacterium rectale
  growth AUC: 0.977
[3]
  growth AUC: 1.04
Lactobacillus gasseri
  growth AUC: 1.04
Lactobacillus paracasei
  growth AUC: 1.05
Odoribacter splanchnicus
  growth AUC: 0.997
[4]
  growth AUC: 0.998
Parabacteroides merdae
  growth AUC: 1.03

## CC(C)N(C(=O)CCl)c1ccccc1
Akkermansia muciniphila
  growth AUC: 0.256 (active)
Bacteroides caccae
  growth AUC: 1.02
Bacteroides clarus
  growth AUC: 0.969
Bacteroides dorei
  growth AUC: 1.01
Bacteroides stercoris
  growth AUC: 0.978
[1]
  growth AUC: 0.933
Bacteroides uniformis
  growth AUC: 0.96
[2]
  growth AUC: 0.946
Clostridium difficile
  growth AUC: 0.965
Collinsella aerofaciens
  growth AUC: 1.05
Coprococcus comes
  growth AUC: 0.961
Escherichia coli ED1a
  growth AUC: 0.982
Escherichia coli IAI1
  growth AUC: 1.02
Eubacterium rectale
  growth AUC: 0.923
[3]
  growth AUC: 0.911
Lactobacillus gasseri
  growth AUC: 1.17
Lactobacillus paracasei
  growth AUC: 0.946
Odoribacter splanchnicus
  growth AUC: 0.942
[4]
  growth AUC: 0.992
Parabacteroides merdae
  growth AUC: 0.982

## CNC(=O)N(C)c1nc2ccccc2s1
Akkermansia muciniphila
  growth AUC: 0.902
Bacteroides caccae
  growth AUC: 1.02
Bacteroides clarus
  growth AUC: 0.991
Bacteroides dorei
  growth AUC: 1
Bacteroides stercoris
  growth AUC: 0.998
[1]
  growth AUC: 0.999
Bacteroides uniformis
  growth AUC: 0.991
[2]
  growth AUC: 0.936
Clostridium difficile
  growth AUC: 0.978
Collinsella aerofaciens
  growth AUC: 0.995
Coprococcus comes
  growth AUC: 0.992
Escherichia coli ED1a
  growth AUC: 0.999
Escherichia coli IAI1
  growth AUC: 0.991
Eubacterium rectale
  growth AUC: 0.958
[3]
  growth AUC: 0.971
Lactobacillus gasseri
  growth AUC: 0.994
Lactobacillus paracasei
  growth AUC: 0.949
Odoribacter splanchnicus
  growth AUC: 0.988
[4]
  growth AUC: 0.972
Parabacteroides merdae
  growth AUC: 1.02

## CCC(=O)Nc1ccc(Cl)c(Cl)c1
Akkermansia muciniphila
  growth AUC: 0.797
Bacteroides caccae
  growth AUC: 1
Bacteroides clarus
  growth AUC: 0.978
Bacteroides dorei
  growth AUC: 1.03
Bacteroides stercoris
  growth AUC: 0.972
[1]
  growth AUC: 0.988
Bacteroides uniformis
  growth AUC: 0.969
[2]
  growth AUC: 0.837
Clostridium difficile
  growth AUC: 1.03
Collinsella aerofaciens
  growth AUC: 0.999
Coprococcus comes
  growth AUC: 1
Escherichia coli ED1a
  growth AUC: 0.943
Escherichia coli IAI1
  growth AUC: 0.99
Eubacterium rectale
  growth AUC: 0.992
[3]
  growth AUC: 0.87
Lactobacillus gasseri
  growth AUC: 0.979
Lactobacillus paracasei
  growth AUC: 0.922
Odoribacter splanchnicus
  growth AUC: 0.943
[4]
  growth AUC: 0.994
Parabacteroides merdae
  growth AUC: 0.995

## COP(=S)(OC)SC(CC(=O)O)C(=O)O (stereo not given)
Akkermansia muciniphila
  growth AUC: 0.974
Bacteroides caccae
  growth AUC: 1.01
Bacteroides clarus
  growth AUC: 0.963
Bacteroides dorei
  growth AUC: 0.986
Bacteroides stercoris
  growth AUC: 1.06
[1]
  growth AUC: 0.991
Bacteroides uniformis
  growth AUC: 0.99
[2]
  growth AUC: 1.01
Clostridium difficile
  growth AUC: 1
Collinsella aerofaciens
  growth AUC: 1.05
Coprococcus comes
  growth AUC: 1.01
Escherichia coli ED1a
  growth AUC: 1.02
Escherichia coli IAI1
  growth AUC: 0.974
Eubacterium rectale
  growth AUC: 0.884
[3]
  growth AUC: 1.01
Lactobacillus gasseri
  growth AUC: 1.03
Lactobacillus paracasei
  growth AUC: 0.972
Odoribacter splanchnicus
  growth AUC: 1.14
[4]
  growth AUC: 0.956
Parabacteroides merdae
  growth AUC: 0.976

## CCOP(=O)(OCC)ON1C(=O)c2cccc3cccc(c23)C1=O
Akkermansia muciniphila
  growth AUC: 1.01
Bacteroides caccae
  growth AUC: 0.856
Bacteroides clarus
  growth AUC: 0.898
Bacteroides dorei
  growth AUC: 0.754 (active)
Bacteroides stercoris
  growth AUC: 0.482 (active)
[1]
  growth AUC: 0.736 (active)
Bacteroides uniformis
  growth AUC: 0.683 (active)
[2]
  growth AUC: 1.05
Clostridium difficile
  growth AUC: 0.946
Collinsella aerofaciens
  growth AUC: 0.936
Coprococcus comes
  growth AUC: 0.971
Escherichia coli ED1a
  growth AUC: 0.994
Escherichia coli IAI1
  growth AUC: 0.958
Eubacterium rectale
  growth AUC: 1.16
[3]
  growth AUC: 0.961
Lactobacillus gasseri
  growth AUC: 0.954
Lactobacillus paracasei
  growth AUC: 0.971
Odoribacter splanchnicus
  growth AUC: 0.484 (active)
[4]
  growth AUC: 0.619 (active)
Parabacteroides merdae
  growth AUC: 0.794 (active)

## C[C@@H](Oc1ccc(Oc2ccc(C(F)(F)F)cn2)cc1)C(=O)O
Akkermansia muciniphila
  growth AUC: 1.08
Bacteroides caccae
  growth AUC: 1.04
Bacteroides clarus
  growth AUC: 1.02
Bacteroides dorei
  growth AUC: 1.02
Bacteroides stercoris
  growth AUC: 1.05
[1]
  growth AUC: 1.02
Bacteroides uniformis
  growth AUC: 0.995
[2]
  growth AUC: 0.985
Clostridium difficile
  growth AUC: 1.02
Collinsella aerofaciens
  growth AUC: 0.957
Coprococcus comes
  growth AUC: 1.03
Escherichia coli ED1a
  growth AUC: 1
Escherichia coli IAI1
  growth AUC: 1
Eubacterium rectale
  growth AUC: 1.06
[3]
  growth AUC: 1.06
Lactobacillus gasseri
  growth AUC: 0.867
Lactobacillus paracasei
  growth AUC: 1.02
Odoribacter splanchnicus
  growth AUC: 1.03
[4]
  growth AUC: 1.01
Parabacteroides merdae
  growth AUC: 1.07

## CCOc1ccccc1OS(=O)(=O)NC(=O)Nc1nc(OC)cc(OC)n1
Akkermansia muciniphila
  growth AUC: 1.02
Bacteroides caccae
  growth AUC: 1.05
Bacteroides clarus
  growth AUC: 0.972
Bacteroides dorei
  growth AUC: 1.05
Bacteroides stercoris
  growth AUC: 0.901
[1]
  growth AUC: 1.01
Bacteroides uniformis
  growth AUC: 0.993
[2]
  growth AUC: 0.967
Clostridium difficile
  growth AUC: 1.13
Collinsella aerofaciens
  growth AUC: 1.03
Coprococcus comes
  growth AUC: 1.01
Escherichia coli ED1a
  growth AUC: 1.01
Escherichia coli IAI1
  growth AUC: 1.01
Eubacterium rectale
  growth AUC: 0.938
[3]
  growth AUC: 1
Lactobacillus gasseri
  growth AUC: 1.11
Lactobacillus paracasei
  growth AUC: 0.736
Odoribacter splanchnicus
  growth AUC: 1.15
[4]
  growth AUC: 1.02
Parabacteroides merdae
  growth AUC: 1.02
